Inconclusive results are not listed. The source made the active and inactive calls. Unless noted, the call rests on the fitted dose curve; in most records, active means well fitted curve in the direction sought with a large enough effect; inconclusive means small, poorly fitted or top-dose-only effect, or another doubt; inactive means no such curve, though single readings can be large; an effect the other way counts as inactive or inconclusive.
Tests used:
[1] = biological target: Cytochrome P450 2D6 (Homo sapiens) (UniProt P10635); assay: Cytochrome P450 family 2 subfamily D member 6 (CYP2D6) small molecule antagonists: luciferase biochemical (cell-free) qHTS assay (AID 1645840; active means well fitted curve in the direction sought with a large enough effect in the repeat runs; an effect the other way counts as inactive or inconclusive; further: nearly all actives have a fitted effect of over 55% in size; further: potency means the concentration at half of the fitted maximal effect; on activity change, negative = inhibition: on the % scale 0 is the no-effect control and ±100 the full control effect)
Chain of Cytochrome P450 2D6 (Homo sapiens) (P10635 whole entry, looked up): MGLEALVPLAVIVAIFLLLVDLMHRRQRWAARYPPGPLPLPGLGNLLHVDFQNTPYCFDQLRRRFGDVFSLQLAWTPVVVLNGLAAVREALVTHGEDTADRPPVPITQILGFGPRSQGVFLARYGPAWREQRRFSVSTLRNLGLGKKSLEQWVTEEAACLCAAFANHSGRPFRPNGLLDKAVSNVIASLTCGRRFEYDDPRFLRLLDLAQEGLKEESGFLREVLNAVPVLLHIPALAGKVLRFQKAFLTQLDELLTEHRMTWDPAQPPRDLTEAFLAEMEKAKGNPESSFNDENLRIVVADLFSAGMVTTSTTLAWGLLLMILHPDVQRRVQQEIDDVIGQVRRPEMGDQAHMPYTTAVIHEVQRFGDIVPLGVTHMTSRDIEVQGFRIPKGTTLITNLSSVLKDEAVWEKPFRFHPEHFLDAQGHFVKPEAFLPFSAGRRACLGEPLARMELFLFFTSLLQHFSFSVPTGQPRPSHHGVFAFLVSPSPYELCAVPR
Procedure, shortened: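 P450-Glo CYP2D6 system: proluciferin substrate converted by enzyme to luciferin, read by luminescence proportional to activity. Enzyme-substrate mix with compound 10 min at room temperature, then NADPH regeneration 1 h before detection reagent.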

[2] = biological target: Cytochrome P450 2C9 (Homo sapiens) (UniProt P11712); assay: Cytochrome P450 family 2 subfamily C member 9 (CYP2C9) small molecule antagonists: luciferase biochemical (cell-free) qHTS assay (AID 1645842; active means well fitted curve in the direction sought with a large enough effect in the repeat runs; an effect the other way counts as inactive or inconclusive; further: nearly all actives have a fitted effect of over 55% in size; further: potency means the concentration at half of the fitted maximal effect; on activity change, negative = inhibition: on the % scale 0 is the no-effect control and ±100 the full control effect)
Chain of Cytochrome P450 2C9 (Homo sapiens) (P11712 whole entry, looked up): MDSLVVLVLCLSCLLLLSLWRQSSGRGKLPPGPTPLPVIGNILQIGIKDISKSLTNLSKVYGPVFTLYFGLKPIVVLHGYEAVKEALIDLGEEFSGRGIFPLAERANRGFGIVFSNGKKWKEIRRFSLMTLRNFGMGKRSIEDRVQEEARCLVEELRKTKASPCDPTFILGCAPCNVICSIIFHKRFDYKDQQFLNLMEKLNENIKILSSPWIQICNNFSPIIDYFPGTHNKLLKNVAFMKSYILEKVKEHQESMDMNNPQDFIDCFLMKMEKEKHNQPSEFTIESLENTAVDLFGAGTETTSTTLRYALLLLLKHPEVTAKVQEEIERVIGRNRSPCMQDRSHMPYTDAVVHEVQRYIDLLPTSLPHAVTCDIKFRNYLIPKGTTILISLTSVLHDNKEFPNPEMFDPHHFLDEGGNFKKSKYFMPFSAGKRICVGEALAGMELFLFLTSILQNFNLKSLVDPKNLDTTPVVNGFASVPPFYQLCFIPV
Procedure, shortened: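 P450-Glo CYP2C9 system: proluciferin substrate with enzyme in mix containing 0.4% BSA, 10 min at room temperature, then NADPH regeneration solution added and incubated 1 h at 37C. Detection reagent stopped reaction; luminescence read after 20 min as RLU.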

[3] = Primary qHTS for inhibitors of nuclear receptor binding SET domain protein 2 (NSD2) in an isogenic RCH-ACV NSD2 p.E1099K mutant (9B) (AID 1645876); further: nearly all actives have a fitted effect of over 70% in size; further: potency means the concentration at half of the fitted maximal effect
[4] = Primary qHTS for inhibitors of nuclear receptor binding SET domain protein 2 (NSD2) in an RCH-ACV wild type WT cells (2C) (AID 1645877); further: nearly all actives have a fitted effect of over 70% in size; further: potency means the concentration at half of the fitted maximal effect; on activity change, negative = cell killing: on the % scale 0 is the no-effect control and ±100 the full control effect
[5] = biological target: Glutathione peroxidase 1 (Homo sapiens) (UniProt P07203); assay: Primary qHTS Assay for Inhibitors of Recombinant Selenoprotein Glutathione Peroxidase 1 (GPX1) (AID 1845191); further: nearly all actives have a fitted effect of over 65% in size
Chain of Glutathione peroxidase 1 (Homo sapiens) (P07203 whole entry, looked up): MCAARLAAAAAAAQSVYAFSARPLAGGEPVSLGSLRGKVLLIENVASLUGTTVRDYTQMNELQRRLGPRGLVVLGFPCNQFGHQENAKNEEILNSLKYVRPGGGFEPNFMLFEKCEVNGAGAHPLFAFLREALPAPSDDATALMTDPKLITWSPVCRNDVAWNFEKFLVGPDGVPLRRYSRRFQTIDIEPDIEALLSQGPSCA
Procedure, shortened: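 GPX1 10 nM, GR 100 nM, GSH 1 mM, NADPH 0.5 mM, CHP 0.5 mM (final). 30-min cpd preincubation, RT. Ex340/Em450 read t=0, t=15 min.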

[6] = Viability counterscreen for antagonist of constitutive androstane receptor (CAR) against the NCATS DSHEA and TCM libraries (AID 1794837);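 further: compound exposure lasted 24 h before viability reading; 0% is about no effect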
Procedure, shortened: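 Counterscreen performed in a 1536-well qHTS format using HepG2-CYP2B6-hCAR cells; samples titrated in the presence of 48 uM CITCO, with viability measured fluorometrically (405/540 nm) after 24 h.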

[7] = Viability counterscreen for agonist of constitutive androstane receptor (CAR) against the NCATS DSHEA and TCM libraries (AID 1794838);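 further: cells exposed to compound for 24 h; 0% is about no effect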
Procedure, shortened: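 Multiplexed counterscreen: after 24 h compound exposure with 0.75 uM PK11195, HepG2-CYP2B6-hCAR viability was quantified fluorimetrically (CellTiter-Fluor, 405/540 nm) prior to the ONE-Glo luciferase read.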

[8] = biological target: Nuclear receptor subfamily 1 group I member 3 (Homo sapiens) (UniProt Q14994); assay: Primary qHTS for agonist of constitutive androstane receptor (CAR) against the NCATS DSHEA and TCM libraries (AID 1794839);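 further: HepG2 cells expressing human CAR with a CYP2B6 reporter plus PK11195 antagonist; luciferase reporter luminescence read with ONE-Glo; 0% is about no effect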
Chain of Nuclear receptor subfamily 1 group I member 3 (Homo sapiens) (Q14994 whole entry, looked up): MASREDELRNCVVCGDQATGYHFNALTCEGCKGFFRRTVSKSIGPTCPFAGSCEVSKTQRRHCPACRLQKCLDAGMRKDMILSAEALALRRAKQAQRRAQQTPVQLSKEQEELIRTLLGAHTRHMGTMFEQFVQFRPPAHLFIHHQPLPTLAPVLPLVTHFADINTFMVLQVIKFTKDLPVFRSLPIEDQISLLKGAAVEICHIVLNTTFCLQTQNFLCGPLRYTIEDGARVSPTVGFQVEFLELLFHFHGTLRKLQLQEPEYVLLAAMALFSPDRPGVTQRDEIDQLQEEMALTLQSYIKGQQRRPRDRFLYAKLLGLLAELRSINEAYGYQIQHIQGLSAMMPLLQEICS
Procedure, shortened: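 Concentration–response screen in HepG2-CYP2B6-hCAR cells under 0.75 µM PK11195; 24 h exposure; luminescent reporter signal with multiplexed fluorescent viability.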

[9] = HepG2 viability counterscreen (readout 2: ATP content) against the NCATS DSHEA and TCM libraries (AID 1794840);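 further: HepG2 cells exposed to substances for about 24 h; 0% is about no effect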
Procedure, shortened: (§1)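 After HepG2 cells attach for ~4 h, substances are added and incubated ~24 h at 37C, 5% CO2. GF-AFC fluorescence then CellTiter-Glo luminescence give protease and ATP readouts.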

[10] = HepG2 viability counterscreen (readout 1: protease activity) against the NCATS DSHEA and TCM libraries (AID 1794841);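 further: cells exposed to compounds for about 24 h before the protease read; 0% is about no effect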
Procedure, shortened: as §1

[11] = biological target: Rap guanine nucleotide exchange factor 3 (Homo sapiens) (UniProt O95398); assay: Confirmatory qHTS for antagonist of cAMP-regulated guanine nucleotide exchange factor 3 (EPAC1) (AID 1645880);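 further: plate controls were DMSO only for no effect and full effect of the ATA control for full effect; nearly all actives have a fitted effect of over 55% in size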
Chain of Rap guanine nucleotide exchange factor 3 (Homo sapiens) (O95398 whole entry, looked up): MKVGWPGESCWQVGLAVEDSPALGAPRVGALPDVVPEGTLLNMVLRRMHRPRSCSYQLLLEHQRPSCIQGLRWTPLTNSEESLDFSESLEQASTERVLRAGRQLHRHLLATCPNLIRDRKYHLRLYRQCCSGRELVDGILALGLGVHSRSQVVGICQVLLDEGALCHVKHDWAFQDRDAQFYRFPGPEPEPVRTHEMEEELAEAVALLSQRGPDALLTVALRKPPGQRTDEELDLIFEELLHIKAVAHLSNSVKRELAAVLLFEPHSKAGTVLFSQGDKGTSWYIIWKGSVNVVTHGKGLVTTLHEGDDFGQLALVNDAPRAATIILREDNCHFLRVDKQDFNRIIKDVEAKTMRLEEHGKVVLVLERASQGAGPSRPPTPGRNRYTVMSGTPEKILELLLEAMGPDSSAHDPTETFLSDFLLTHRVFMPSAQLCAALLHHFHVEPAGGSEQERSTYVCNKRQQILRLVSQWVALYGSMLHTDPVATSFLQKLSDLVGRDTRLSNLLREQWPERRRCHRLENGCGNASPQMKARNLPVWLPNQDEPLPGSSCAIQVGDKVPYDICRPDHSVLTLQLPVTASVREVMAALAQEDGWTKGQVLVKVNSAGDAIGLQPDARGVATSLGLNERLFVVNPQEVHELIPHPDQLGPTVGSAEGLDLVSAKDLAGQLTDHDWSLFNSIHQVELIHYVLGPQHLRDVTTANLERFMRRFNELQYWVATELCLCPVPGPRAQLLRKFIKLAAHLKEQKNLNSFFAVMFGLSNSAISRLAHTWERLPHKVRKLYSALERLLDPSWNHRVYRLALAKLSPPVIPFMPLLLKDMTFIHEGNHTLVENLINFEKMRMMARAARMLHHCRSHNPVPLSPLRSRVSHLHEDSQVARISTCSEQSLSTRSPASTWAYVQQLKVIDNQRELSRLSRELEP
Procedure, shortened: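 Released BODIPY-GDP fluoresces less than Rap1-bound BODIPY-GDP; the signal is followed at 480/540 nm at 5-min intervals over 30 min, after 5 min at room temperature. Reactions contain 100 nM EPAC1, 250 nM RAP1B-BODIPY-GDP and 50 uM GDP; results are normalized to ATA and DMSO.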

[12] = biological target: Rap guanine nucleotide exchange factor 3 (Homo sapiens) (UniProt O95398); assay: Confirmatory qHTS for agonist of cAMP-regulated guanine nucleotide exchange factor 3 (EPAC1) (AID 1645881);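 further: EPAC1 catalysed release of BODIPY-GDP from Rap1B seen as fluorescence loss; 100% = effect of cAMP agonist control; nearly all actives have a fitted effect of over 75% in size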
[13] = biological target: Rap guanine nucleotide exchange factor 4 (Homo sapiens) (UniProt Q8WZA2); assay: Confirmatory qHTS for agonist of cAMP-regulated guanine nucleotide exchange factor 4 (EPAC2) (AID 1645884);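 further: nucleotide exchange releases bodipy-GDP from Rap1 and this lowers its fluorescence; on the % scale 0 is the no-effect control and ±100 the full control effect; nearly all actives have a fitted effect of over 65% in size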
Chain of Rap guanine nucleotide exchange factor 4 (Homo sapiens) (Q8WZA2 whole entry, looked up): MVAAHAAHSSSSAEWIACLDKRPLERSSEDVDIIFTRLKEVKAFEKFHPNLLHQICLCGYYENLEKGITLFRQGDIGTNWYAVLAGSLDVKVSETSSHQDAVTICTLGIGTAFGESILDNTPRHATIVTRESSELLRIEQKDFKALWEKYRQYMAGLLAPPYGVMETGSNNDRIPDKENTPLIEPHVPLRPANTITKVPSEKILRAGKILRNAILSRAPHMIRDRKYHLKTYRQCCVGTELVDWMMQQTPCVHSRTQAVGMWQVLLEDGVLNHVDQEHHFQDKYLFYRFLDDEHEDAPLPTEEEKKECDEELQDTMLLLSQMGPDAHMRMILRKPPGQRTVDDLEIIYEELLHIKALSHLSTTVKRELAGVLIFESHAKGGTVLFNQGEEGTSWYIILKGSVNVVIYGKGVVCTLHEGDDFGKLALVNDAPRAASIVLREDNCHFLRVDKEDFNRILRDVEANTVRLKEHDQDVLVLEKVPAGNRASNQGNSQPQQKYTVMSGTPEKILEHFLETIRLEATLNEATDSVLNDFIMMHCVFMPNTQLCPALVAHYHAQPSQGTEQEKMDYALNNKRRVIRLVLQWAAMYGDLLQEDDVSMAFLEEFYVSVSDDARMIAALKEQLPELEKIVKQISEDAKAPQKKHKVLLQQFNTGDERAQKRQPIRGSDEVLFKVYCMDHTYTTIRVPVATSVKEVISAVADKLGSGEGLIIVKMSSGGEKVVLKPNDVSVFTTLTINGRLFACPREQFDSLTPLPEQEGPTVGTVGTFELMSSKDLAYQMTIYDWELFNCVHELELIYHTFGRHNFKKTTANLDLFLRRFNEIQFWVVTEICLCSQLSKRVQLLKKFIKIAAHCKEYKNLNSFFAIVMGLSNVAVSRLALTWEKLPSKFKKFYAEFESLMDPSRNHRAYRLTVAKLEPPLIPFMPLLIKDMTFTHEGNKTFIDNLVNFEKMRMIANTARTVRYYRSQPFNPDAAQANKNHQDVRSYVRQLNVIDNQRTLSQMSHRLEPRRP

[14] = biological target: Rap guanine nucleotide exchange factor 4 (Homo sapiens) (UniProt Q8WZA2); assay: Confirmatory qHTS for antagonist of cAMP-regulated guanine nucleotide exchange factor 4 (EPAC2) (AID 1645885); further: nearly all actives have a fitted effect of over 25% in size; further: potency means the concentration at half of the fitted maximal effect; on activity change, negative = inhibition: on the % scale 0 is the no-effect control and ±100 the full control effect
[15] = NCATS anti-infectives library activity on the primary C. elegans qHTS viability assay (AID 1745855; calls by dose curve); conditions: C. elegans worm area imaging, day 7; at 41.8 µM (top of the series) unless noted
Procedure, shortened: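 GFP read-out by 488 nm laser cytometry at day 0, 3 and 7, gated on object perimeter, area and peak intensity, scored viability of PE254-GFP-FLuc worms exposed to compound in S medium with bacterial capsules at 21 °C.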

CCN[C@@H]1C[C@H](N)[C@@H](OC2OC(CN)=CCC2N)[C@H](O)[C@H]1O[C@H]1OC[C@](C)(O)[C@H](NC)[C@H]1O (stereo partly specified)
inactive: activity change, negative = inhibition [1] 2.45% [at 0.91 µM] | activity change, negative = inhibition [2] 10% [at 0.91 µM] | outcome [3] inactive [at 0.588 µM] | activity change, negative = cell killing [4] 2.3% [at 0.588 µM]

CC(=O)Nc1ccc(OC(=O)c2ccccc2OC(C)=O)cc1
active: Potency [1] 15.5 µM
inactive: Potency [2] | Potency [3] | Potency [4] | Potency [5]

CCCCCCCCCCCCCCCC(=O)O
inactive: Potency [1] | Potency [2] | Potency [3] | Potency [4] | outcome [6] | outcome [7] | outcome [8] | outcome [9] | outcome [10]

Cn1c(=O)c2[nH]c(Br)nc2n(C)c1=O
inactive: Potency [1] | Potency [2] | Potency [3] | Potency [4]

OC[C@H]1O[C@@H]2O[C@H]3[C@H](O)[C@@H](O)[C@@H](O[C@H]4[C@H](O)[C@@H](O)[C@@H](O[C@H]5[C@H](O)[C@@H](O)[C@@H](O[C@H]6[C@H](O)[C@@H](O)[C@@H](O[C@H]7[C@H](O)[C@@H](O)[C@@H](O[C@H]8[C@H](O)[C@@H](O)[C@@H](O[C@H]1[C@H](O)[C@H]2O)O[C@@H]8CO)O[C@@H]7CO)O[C@@H]6CO)O[C@@H]5CO)O[C@@H]4CO)O[C@@H]3CO
inactive: Potency [1] | Potency [2] | Potency [3] | Potency [4]

CCCCCCCCCCC[C@@H](C[C@@H]1OC(=O)[C@H]1CCCCCC)OC(=O)[C@H](CC(C)C)NC=O
inactive: Potency [1] | Potency [3] | Potency [4] | Potency [5]
active: Potency [2] 2.75 µM

C[N+]1(CC2COC(c3ccccc3)(C3CCCCC3)O2)CCCCC1 (stereo unspecified)
inactive: Potency [2] | Potency [5]
active: Potency [1] 1.55 µM | Potency [3] 21.1 µM | Potency [4] 21.1 µM

C[C@@H](O)[C@H]1C(=O)N2C(C(=O)O)=C(S[C@@H]3CN[C@H](CNS(N)(=O)=O)C3)[C@H](C)[C@H]12
active: Potency [2] 11 µM
inactive: Potency [1] | Potency [3] | Potency [4] | Potency [5]

COc1ccc(CCN(C)CCCN2CCc3cc(OC)c(OC)cc3CC2=O)cc1OC
inactive: Potency [1] | Potency [2] | Potency [3] | Potency [4]

CCN(CC)CCOC(=O)C1(c2ccccc2)CCCC1
inactive: Potency [2] | Potency [3] | Potency [4] | Potency [5]
active: Potency [1] 2.19 µM

CN1CCN(c2cc3c(cc2F)c(=O)c(C(=O)O)cn3-c2ccc(F)cc2)CC1
active: Potency [3] 11.9 µM | Potency [4] 7.5 µM
inactive: Potency [1] | Potency [2]

COc1cc(C(=O)NCc2ccc(OCCN(C)C)cc2)cc(OC)c1OC
inactive: Potency [1] | Potency [2] | Potency [3] | Potency [4]

O=C(Oc1cccc2cccnc12)c1ccccc1
inactive: Potency [1] | Potency [2] | Potency [3] | Potency [4] | Potency [5]

CCOC(=O)C(C#N)=C(c1ccccc1)c1ccccc1
active: Potency [2] 2.45 µM | Potency [14] 49.4 µM
inactive: Potency [1] | Potency [3] | Potency [4] | Potency [11] | outcome [12] | outcome [13]

CCOc1ccccc1OCCN[C@H](C)Cc1ccc(OC)c(S(N)(=O)=O)c1
inactive: Potency [2] | Potency [3] | Potency [4] | Potency [5]
active: Potency [1] 15.5 µM

CC(C)CCCC(C)N (stereo unspecified)
inactive: Potency [1] | Potency [2] | Potency [3] | Potency [4]

CCCN(CCC)S(=O)(=O)c1ccc(C(=O)O)cc1
inactive: Potency [1] | Potency [2] | Potency [3] | Potency [4] | Potency [5]

NS(=O)(=O)c1ccc(Cl)c(S(N)(=O)=O)c1
inactive: Potency [1] | Potency [2] | Potency [3] | Potency [4] | Potency [5]

CCOc1ccc(NC(C)=O)cc1
inactive: Potency [1] | Potency [2] | Potency [3] | Potency [4] | Potency [5]

CCOC(=O)[C@H](CCc1ccccc1)N[C@@H](C)C(=O)N1[C@H](C(=O)O)C[C@@H]2CCC[C@@H]21
inactive: Potency [1] | Potency [2] | Potency [3] | Potency [4] | Potency [5]

O=C(O)CCc1nc2ccccc2[nH]1
inactive: Potency [1] | Potency [2] | Potency [3] | Potency [4] | outcome [15]

OCc1ccccn1
inactive: Potency [1] | Potency [2] | Potency [3] | Potency [4]

Cl/C(=C\n1cncn1)c1ccc(Cl)cc1Cl
active: Potency [1] 4.9 µM | Potency [2] 11 µM
inactive: Potency [3] | Potency [4] | Potency [11] | outcome [12] | outcome [13] | Potency [14]

C=CCN1CCc2nc(N)sc2CC1
inactive: Potency [1] | Potency [2] | Potency [3] | Potency [4]

Reference: PubChem BioAssay (NCATS)
